# Assay results reported in PubChem BioAssay (NCATS).
# Values joined by “and” are separate entries in the source; they are usually repeats but may differ in a detail not shown here. Identical values can stand only once. Inconclusive results are not listed. Unmarked numbers belong to inactive results. Active and inactive are the calls of the source. The call rests on the fitted dose curve; in most records, active means well fitted curve in the direction sought with a large enough effect; inconclusive means small, poorly fitted or top-dose-only effect, or another doubt; inactive means no such curve, though single readings can be large; an effect the other way counts as inactive or inconclusive.
# Tests used:
# [1] = Drug repurposing screens with cells derived from glioblastoma tumor samples (AID 1345199); details: GBM patient neurospheres viability, ATP luminescence, 48 h; further: nearly all actives have a fitted effect of over 40% in size
# How it was run: (§1)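 Primary testing used CD133+ neurospheres from four GBM patients, seven concentrations, 48 h exposure and ATP-based viability; confirmation added three slower-growing patient lines.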
# [2] = tested on: astro; experiment: as above; details: viability, ATP luminescence, 48 h; series mostly up to 45.9 µM
# How it was run: as §1
# [3] = qHTS assay to identify inhibitors of the type 1 interferon - major histocompatibility complex class I in skeletal muscle: Counter screen cell viability and HiBit confirmation (AID 1347412); details: iHSKM muscle cells + IFN-b, HiBiT or CellTiter-Glo, 24 h; for activity change, negative = inhibition: at 45.9 µM (top of the series); on all read-outs here: nearly all actives have a fitted effect of over 60% in size
# How it was run: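 Myoblasts (C25cl48, HLA-B HiBiT) seeded in medium without dexamethasone, IFN-b 4 ng/ml added except unstimulated columns; 1 hr later compounds pinned (12-pt 1:3, top 46 uM final). Incubated 24 hrs, lysed 10 min, luminescence measured.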
# [4] = tested on: Tov112D; experiment: Primary qHTS to identify gynecologic anti-cancer compounds using libraries of approved drugs and bioactive compounds (AID 1345084); details: Gynecologic cancer cell panel viability, ATPlite luminescence, 48 h; series mostly up to 57.5 µM; further: nearly all actives have a fitted effect of over 55% in size
# How it was run: (§2)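 Cells, 1,000 per well, plated 16 h, then exposed 48 h at 37 C to compounds. Viability by ATPlite luminescence after 15 min at room temperature.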
# [5] = tested on: Tov-21-G; experiment: as above; details: Gynecologic cancer cell panel viability, ATPlite luminescence, 48 h; series mostly up to 57.5 µM
# How it was run: as §2
# [6] = at 45.9 µM (top of the series), tumour line B
# [7] = at 45.9 µM (top of the series), tumour line D
# [8] = at 46 µM (top of the series), tumour line A
# [9] = at 46.1 µM (top of the series), tumour line C
# [10] = at 20 µM (top of the series), tumour line C
# [11] = at 21.2 µM (top of the series), tumour line B
# [12] = at 21.2 µM (top of the series), tumour line D
# [13] = at 21.3 µM (top of the series), tumour line A
# On the % scale 0 is the no-effect control and ±100 the full control effect; potency means the concentration at half of the fitted maximal effect.
smiles,measurement,setting,value
Nc1ccn([C@@H]2CS[C@H](CO)O2)c(=O)n1,"activity, negative = cell killing",[1]; [6],-9.03%
same,"activity, negative = cell killing",[1]; [7],-12.1%
same,"activity, negative = cell killing",[1]; [8],-14.9%
same,"activity, negative = cell killing",[1]; [9],6.78%
same,Potency,[2],inactive
O=c1[nH]nc(Sc2ncc([N+](=O)[O-])s2)n1-c1ccc2c(c1)OCCO2,Potency,[3]; HiBiT,14000 nM (active)
CC=CC1=C(C(=O)O)N2C(=O)[C@H](NC(=O)[C@H](N)c3ccc(O)cc3)[C@@H]2SC1,"activity, negative = cell killing",[1]; [6],-15%
same,"activity, negative = cell killing",[1]; [7],-0.836%
same,"activity, negative = cell killing",[1]; [8],-26.1%
same,"activity, negative = cell killing",[1]; [9],-17.4%
same,Potency,[2],inactive
C[C@H]1C[C@@H]2[C@@H]([C@@H](O)C[C@@]3(C)[C@H]2CC[C@]3(O)C(=O)CO)[C@@]2(C)C=CC(=O)C=C12,"activity, negative = cell killing",[1]; [10],-10.7%
same,"activity, negative = cell killing",[1]; [11],-18.9%
same,"activity, negative = cell killing",[1]; [12],-26.6%
same,"activity, negative = cell killing",[1]; [13],-9.28%
same,Potency,[2],inactive
CC(C)(C)c1cnc(CSc2cnc(NC(=O)C3CCNCC3)s2)o1,Potency,[3]; HiBiT,351 nM (active)
same,"activity change, negative = inhibition",[3]; Viability,9.32%
CC(C)c1ccc(Cn2ccc3c4c(N)nc(NC5CC5)nc4ccc32)cc1,Potency,[3]; HiBiT,17600 nM (active)
same,Potency,[3]; Viability,27900 nM (active)
CCN1CCN(Cc2ccc(-c3cc4c(N[C@H](C)c5ccccc5)ncnc4[nH]3)cc2)CC1,Potency,[3]; HiBiT,19800 nM (active)
COc1c(N2C[C@@H]3CCCN[C@H]3C2)c(F)cc2c(=O)c(C(=O)O)cn(C3CC3)c12,"activity, negative = cell killing",[1]; [6],6.2% and 1.37%
same,"activity, negative = cell killing",[1]; [7],-16.2% and 10%
same,"activity, negative = cell killing",[1]; [8],-18.3%
same,"activity, negative = cell killing",[1]; [9],4.44% and 2.53%
same,Potency,[2],inactive
C[C@@]12O[C@@H](C[C@]1(O)CO)n1c3ccccc3c3c4c(c5c6ccccc6n2c5c31)CNC4=O,Potency,[3]; HiBiT,701 nM (active)
same,"activity change, negative = inhibition",[3]; Viability,-0.759%
CC[C@H]1CN2CCc3cc(OC)c(OC)cc3[C@H]2C[C@@H]1C[C@@H]1NCCc2cc(OC)c(OC)cc21,Potency,[2],447 nM (active)
CC(C)C[C@H](NC(=O)CNC(=O)c1cc(Cl)ccc1Cl)B(O)O,Potency,[3]; HiBiT,557 nM (active)
CC[C@@H]1C(=O)N(C)c2cnc(Nc3ccc(C(=O)NC4CCN(C)CC4)cc3OC)nc2N1C1CCCC1,"activity change, negative = inhibition",[3]; Viability,-4.51%
CC[C@H](CO)Nc1nc(NCc2ccccc2)c2ncn(C(C)C)c2n1,Potency,[3]; HiBiT,17600 nM (active)
same,"activity change, negative = inhibition",[3]; Viability,-8.22%
O=C(CCCCCCC(=O)Nc1ccc([C@H]2O[C@@H](CSc3nc(-c4ccccc4)c(-c4ccccc4)o3)C[C@@H](c3ccc(CO)cc3)O2)cc1)NO,Potency,[4],inactive
CC(C)(C)c1cc(C(C)(C)C)c(NC(=O)c2c[nH]c3ccccc3c2=O)cc1O,"activity change, negative = inhibition",[3]; HiBiT,-18%
same,"activity change, negative = inhibition",[3]; Viability,-12%
O=C(O)c1ccc2c(c1)nc(Nc1cccc(Cl)c1)c1ccncc12,Potency,[5],22400 nM (active)
CN1c2cc(O)c(N=NC(N)=O)cc2CC1S(=O)(=O)O (stereo not drawn),"activity, negative = cell killing",[1]; [6],-14.6%
same,"activity, negative = cell killing",[1]; [7],7.92%
same,"activity, negative = cell killing",[1]; [9],-16.8%
same,Potency,[2],inactive
COC(=O)[C@]12CCC(C)(C)C[C@@H]1[C@@H]1C(=O)C=C3[C@@]4(C)C=C(C#N)C(=O)C(C)(C)[C@@H]4CC[C@@]3(C)[C@]1(C)CC2,Potency,[2],3160 nM (active)
Nc1ncnc2c1c(-c1cccc(OCc3ccccc3)c1)cn2C1CC(CN2CCCC2)C1 (stereo not drawn),Potency,[4],inactive
same,Potency,[3]; HiBiT,22200 nM (active)
C=C1C(=CC=C2CCC[C@]3(C)[C@@H]([C@H](C)C=C[C@H](C)C(C)C)CC[C@@H]23)C[C@@H](O)C[C@@H]1O,Potency,[2],25100 nM (active)
Cc1cc(Nc2cc(N3CCN(C)CC3)nc(Sc3ccc(NC(=O)C4CC4)cc3)n2)n[nH]1,Potency,[5],inactive
O=C(NC1CCNCC1)c1[nH]ncc1NC(=O)c1c(Cl)cccc1Cl,Potency,[3]; HiBiT,442 nM (active)
same,"activity change, negative = inhibition",[3]; Viability,4.1%
COC(=O)C[C@](O)(CCCC(C)(C)O)C(=O)O[C@@H]1C(OC)=C[C@]23CCCN2CCc2cc4c(cc2[C@H]13)OCO4,"activity, negative = cell killing",[1]; [9],-97.3%
same,Potency,[1]; tumour line A,224 nM (active)
same,Potency,[1]; tumour line B,316 nM (active)
same,Potency,[1]; tumour line D,1000 nM (active)
same,Potency,[2],251 nM (active)
same,Potency,[3]; HiBiT,279 nM (active)
same,"activity change, negative = inhibition",[3]; Viability,0.0855%
COc1ccc(CC2c3cc(OC)c(OC)cc3CC[N+]2(C)CCC(=O)OCCCCCOC(=O)CC[N+]2(C)CCc3cc(OC)c(OC)cc3C2Cc2ccc(OC)c(OC)c2)cc1OC (stereo not drawn),"activity, negative = cell killing",[1]; [10],-5.82%
same,"activity, negative = cell killing",[1]; [11],-8.61%
same,"activity, negative = cell killing",[1]; [12],-8.93%
same,"activity, negative = cell killing",[1]; [13],-14%
same,Potency,[2],inactive
CC(C)[C@H](C(=O)Nc1ccc(C(=O)NO)cc1)c1ccccc1,Potency,[3]; HiBiT,1110 nM (active)
same,"activity change, negative = inhibition",[3]; Viability,-7.44%
Cn1cncc1[C@@](N)(c1ccc(Cl)cc1)c1ccc2c(c1)c(-c1cccc(Cl)c1)cc(=O)n2C,"activity change, negative = inhibition",[3]; HiBiT,-17.7%
same,"activity change, negative = inhibition",[3]; Viability,-17.4%
Cc1c(NC(=O)OC[C@@H]2COCCN2)cn2ncnc(Nc3ccc4c(cnn4Cc4cccc(F)c4)c3)c12,Potency,[5],inactive
same,Potency,[4],inactive
c1cc(-c2cnn3cc(-c4ccc(OCCN5CCCCC5)cc4)cnc23)ccn1,Potency,[3]; HiBiT,14000 nM (active)
CN1CCN(c2cc(C(=O)Nc3ccc4c(c3)-c3c(c(C(N)=O)nn3-c3ccc(F)cc3)CC4)c(Cl)cn2)CC1,Potency,[3]; HiBiT,22200 nM (active)
same,Potency,[3]; Viability,27900 nM (active)
COCCn1c2c([n+](Cc3cnccn3)c1C)C(=O)c1ccccc1C2=O,Potency,[3]; HiBiT,1980 nM (active)
same,Potency,[3]; Viability,2490 nM (active)
C=CC(=O)Nc1cc2c(Nc3ccc(F)c(Cl)c3)ncnc2cc1C#CC(C)(C)N1CCN(C)CC1,Potency,[3]; Viability,22200 nM (active)
Cc1cc(Nc2cc(NC(=O)c3c(Cl)cccc3Cl)ccn2)nc(N)n1,Potency,[3]; HiBiT,2790 nM (active)
same,"activity change, negative = inhibition",[3]; Viability,21.4%
O=c1[nH]c(=O)n(C2CCCO2)cc1F (stereo not drawn),"activity, negative = cell killing",[1]; [6],-6.45%
same,"activity, negative = cell killing",[1]; [7],-14.2%
same,"activity, negative = cell killing",[1]; [8],-9.36%
same,"activity, negative = cell killing",[1]; [9],-4%
same,Potency,[2],inactive
Cc1ccc(-c2ncn(-c3ccc(Nc4nccc(-c5cccc(N6CCOCC6)c5)n4)cc3)n2)cn1,Potency,[3]; HiBiT,2490 nM (active)
same,"activity change, negative = inhibition",[3]; Viability,-8.69%
CC(C)(C)NC(=O)[C@H]1CN(Cc2cccnc2)CCN1C[C@@H](O)C[C@@H](Cc1ccccc1)C(=O)N[C@H]1c2ccccc2C[C@H]1O,"activity, negative = cell killing",[1]; [9],35.7%
same,Potency,[1]; tumour line A,17800 nM (active)
O=C(O)CO.[NH2-].[NH2-].[Pt+2],"activity, negative = cell killing",[1]; [6],-16.9%
same,"activity, negative = cell killing",[1]; [7],26.7%
same,"activity, negative = cell killing",[1]; [8],-24.8%
same,"activity, negative = cell killing",[1]; [9],-11%
same,Potency,[2],inactive
